Assay outcomes as filed in PubChem BioAssay.
An excerpt weighted towards active compounds, which were near 6.3% of everything screened.
RORgamma inh: blocks mouse ROR gamma transcriptional activity; Drosophila S2 Gal4-RORgamma UAS-luciferase reporter, 20 h; Potency, µM (highest dose often 53.6 µM), for the others: at the highest dose activity change, negative = inhibition, hits mostly inhibitors; actives 5.4% (n = 310,000); further: on the % scale 0 is the no-effect control and ±100 the full control effect; nearly all actives have a fitted effect of over 60% in size
Target sequence (P51450 whole entry, looked up, the tested form may be a part): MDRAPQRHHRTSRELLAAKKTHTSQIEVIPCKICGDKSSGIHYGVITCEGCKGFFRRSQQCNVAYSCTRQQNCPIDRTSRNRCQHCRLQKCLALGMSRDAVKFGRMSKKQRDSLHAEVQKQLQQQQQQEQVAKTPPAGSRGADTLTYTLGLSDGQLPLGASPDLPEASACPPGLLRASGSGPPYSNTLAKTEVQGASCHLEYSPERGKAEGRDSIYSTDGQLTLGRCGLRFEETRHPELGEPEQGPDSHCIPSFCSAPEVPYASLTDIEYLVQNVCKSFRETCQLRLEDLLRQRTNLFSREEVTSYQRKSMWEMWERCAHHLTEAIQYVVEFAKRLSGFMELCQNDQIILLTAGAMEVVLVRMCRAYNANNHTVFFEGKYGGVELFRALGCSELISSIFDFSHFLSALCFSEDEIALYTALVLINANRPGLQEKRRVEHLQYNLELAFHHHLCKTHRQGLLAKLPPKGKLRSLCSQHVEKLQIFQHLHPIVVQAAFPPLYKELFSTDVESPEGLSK
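Drosophila Schneider cells stably carrying a metallothionein-driven Gal4 DBD–ROR gamma fusion and a UAS-Photinus luciferase reporter were exposed to compound for 1 hr, then induced with copper sulfate (700 uM final) for 20 hr at ambient temperature before luminescence reading.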
HepG2 tox: counter-screen for TGF-b inhibitors: cytotoxicity in HepG2 cells; HepG2 CAGA-GFP viability, ATP luminescence, 18 h; actives 0.76% (n = 410,000); Potency, µM (series often up to 46.1 µM), for the others: at the highest dose activity change, negative = cytotoxicity, hits mostly cytotoxic
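HepG2 CAGA-GFP cells (1000/well, DMEM with 1% FBS) received compound, then TGF-beta at 500 pg/mL final, and were incubated 18 hours at 37 degrees C. Viability was read by CellTiter-Glo luminescence. Media-only wells were set as complete cell-killing and DMSO as no toxicity.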
TGFb inhibitor: blocks TGF-b signaling | HepG2 CAGA-GFP TGF-b/SMAD3 reporter, GFP fluorescence, 18 h; TGF-beta stimulated, 500 pg/mL final | Potency, µM (highest dose often 46.1 µM), for the others: top-dose activity, negative = inhibition, most hits filed as inhibitors | actives 1.2% (n = 410,000) | AID 588855; further: on the % scale 0 is the no-effect control and ±100 the full control effect; nearly all actives have a fitted effect of over 65% in size
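GFP signal (ex488/em500-530) from TGF-beta-stimulated HEPG2 CAGA-GFP cells, 500 pg/mL final, 18 h at 37 degrees C in DMEM plus 1% FBS, normalized to unstimulated and DMSO-stimulated controls.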
S2 tox: cell viability loss in ATXN counter-screen; Potency, µM (series often up to 56.7 µM), actives largely listed as cytotoxic; S2 cells (HEK-293 line with an ATXN2-luciferase reporter) viability, CellTiter-Fluor protease fluorescence, 24 h; actives 0.49% (n = 400,000); further: nearly all actives have a fitted effect of over 40% in size
Gal4-VP16 FLuc: inhibits Gal4-VP16 luciferase reporter, ROR gamma counter-screen. Drosophila S2 Gal4-VP16 UAS-luciferase, luminescence, 20 h. Potency, µM (highest dose often 53.6 µM), for the others: at the top dose activity, negative = inhibition, most hits filed as inhibitors. actives 3.5% (n = 310,000);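 further: Gal4-VP16 expression switched on by copper sulfate through the metallothionein promoter; on the % scale 0 is the no-effect control and ±100 the full control effect; nearly all actives have a fitted effect of over 50% in size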
ATXN2 expr inh: inhibitors of ATXN2 expression; HEK-293 ATXN2-luciferase reporter, luminescence, 24 h; Potency, µM (series often up to 57 µM), without a hit: top-dose activity change, negative = inhibition, actives largely listed as inhibitors; actives 0.72% (n = 360,000); AID 1745845; further: on the % scale 0 is the no-effect control and ±100 the full control effect; nearly all actives have a fitted effect of over 55% in size
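qHTS (up to 57 uM final) was run with 24 h compound exposure of reporter cells at 37 °C. Each well was multiplexed: SteadyGlo luminescence measured ATXN2-luciferase expression after a fluorogenic Gly-Phe-AFC viability readout (25 uM final).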
Numbers without * were called inactive; i = inactive; ? = inconclusive; . = no result given; [ ] = remark or other dose. The call rests on the fitted dose curve; in most records, active means well fitted curve in the direction sought with a large enough effect; inconclusive means small, poorly fitted or top-dose-only effect, or another doubt; inactive means no such curve, though single readings can be large; an effect the other way counts as inactive or inconclusive. Potency means the concentration at half of the fitted maximal effect.

SMILES | RORgamma inh | HepG2 tox | TGFb inhibitor | S2 tox | Gal4-VP16 FLuc | ATXN2 expr inh
Cc1ccc([C@H]2C[C@@H](O)[C@H](n3cc(-c4ccc(F)cc4)nn3)CN2C(=O)C2CCCCC2)cc1 | . | -32% | 13µM* | . | . | ?
CCOCCCNC(=O)/C(C#N)=C/c1ccc(Cl)c([N+](=O)[O-])c1 | 13µM* | -58% | ? | ? | ? | ?
Cc1cccc(C)c1NC(=S)NCCc1ccc(O)c(O)c1 | 7.9µM* | 6% | 0% | . | ? | -5%
COc1ccc(-c2cn(-c3ccccc3)c(=S)[nH]2)cc1OC | 5.6µM* | -34% | -15% | i | 11µM* | 64%
O=C(/C(=N/N=C/c1ccc(O)c(O)c1O)c1ccccc1)c1ccccc1 | ? | -49% | ? | ? | 10µM* | ?
Cc1cc(OCCNCCO)cc(C)c1Cl | -18% | -26% | 16% | i | 3% | -18%
O=C(NC(=S)N1CCN(C/C=C/c2ccccc2)CC1)c1c(F)cccc1F | 1.3µM* | -20% | -9% | i | 2.8µM* | -1%
COc1ccc(/C=C2\SC(=S)NC2=O)cc1OS(=O)(=O)c1ccc(NC(C)=O)cc1 | -20% | 4% | -32% | i | -3% | -12%
c1ccc(-c2ccccn2)nc1 | -3% | 2% | 0% | i | -2% | -6%
CCSc1nc(-c2ccc(OC)cc2)cc(-c2ccccc2)c1C#N | 2% | 3% | ? | i | -6% | -12%
Cc1ccc(OCCCCn2cnc3ccccc32)cc1 | -1% | -15% | -25% | ? | -15% | 1%[11.3 µM]
CC(=O)Nc1nc2c(ccc3ccccc32)s1 | ? | -53% | ? | i | 12% | 33%
Cc1csc(NC(=O)c2cc3c(s2)CCCC3)n1 | 10% | -40% | ? | i | ? | .
Cc1onc(-c2ccccc2)c1C(=O)OCCOc1ccc([N+](=O)[O-])cc1[N+](=O)[O-] | 33% | -30% | 14µM* | i | -20% | -34%
Cc1ccc(S(=O)(=O)c2c(Nc3ccccc3)sc(C(=O)c3ccc4c(c3)OCO4)c2N)cc1 | . | -19% | 0% | i | . | -13%
C=CCn1c(-c2ccccc2[N+](=O)[O-])n[nH]c1=S | 3.2µM* | 13% | 0% | i | ? | 7%
c1ccc(C(c2ccccc2)c2ccn[nH]2)cc1 | 0% | -36% | -20% | i | -7% | .
CCOC(=O)[C@@H]1[C@H]2COc3ccc(Br)cc3[C@@H]2N2C(=O)N(c3cccc(F)c3)C(=O)[C@@]12C | 18µM* | -4% | 2% | i | 4% | -14%
COc1ccc(CNc2ccc3c(c2)ncn3-c2ccccc2OC)cc1 | 18µM* | -27% | -22% | i | ? | 6%
Cc1ccc(N(C(=O)Nc2ccccc2)C2=NCC(C)S2)cc1 (configuration not stated) | -35% | -2% | 5% | i | 11% | 28%
Cn1/c(=N/N=C/c2ccccn2)sc2ccccc21 | 10µM* | -3% | 10% | . | ? | 57%[11.3 µM]
O=C1CC(c2ccccc2)CC(O)=C1C=Nc1ccccc1 (configuration not stated) | 18% | 5% | 0% | i | 5% | -8%[11.3 µM]
COc1cccc(/C=N/NC(=O)c2ccc3nc[nH]c3c2)c1O | -25% | -24% | 6% | i | -11% | 6%
COCc1cc(=O)[nH]c(SCCS(=O)(=O)c2ccc(Cl)cc2Cl)n1 | 17% | -39% | ? | . | 0% | 20µM*
O=C(CCN1CCOCC1)c1ccc(Cl)cc1 | ? | 0% | -1% | i | ? | -22%
